Inconclusive results are not listed. A call without a number means that no potency is given here. Calls of active or inactive are those of the source. Unless noted, calls come from the whole dose curve; as a rule, active = well fitted curve in the direction sought with a large enough effect; inconclusive = small, poorly fitted or top-dose-only effect, or another doubt; inactive = no such curve, though single readings can be large; an effect the other way counts as inactive or inconclusive.
Tests used:
[1] = Confirmation and Secondary Assay for Modulators of Hemoglobin Beta Chain Splicing at IVS2 654 locus (AID 910);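 note: HeLa cells stably carrying EGFP split by mutant beta-globin IVS2-654 intron; per-well total GFP intensity by laser scanning cytometry after 2-day treatment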
In short: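 Readout: per-well total peak green fluorescence (488 nm ex, 500–520 nm em) from objects 5–250 µm, reflecting correct splicing of an EGFP-654 reporter. Compounds were applied for 2 days at 37 °C to overnight-plated HeLa EGFP-654 cells; controls were DMSO and 500 nM IVS2-654 PNA.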

[2] = Confirmation and Secondary Assay for Modulators of Hemoglobin Beta Chain Splicing at IVS2 705 locus (AID 930);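 note: HeLa cells stably expressing the EGFP-705 splicing reporter; GFP fluorescence per well restored by corrected splicing of the IVS2-705 intron in EGFP; series mostly up to about 46 µM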
In short: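 HeLa IVS2-705 EGFP reporter cells, 500/well, compound 2 d at 37C; correct splicing yields fluorescent EGFP. Control: 500 nM antisense PNA. Read-out: total peak GFP intensity.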

[3] = molecular target: Ubiquitin carboxyl-terminal hydrolase 1 (Homo sapiens) (UniProt O94782); assay: Inhibitors of USP1/UAF1: Pilot qHTS (AID 504865); note: nearly all actives have a fitted effect of over 35% in size; note: potency is the fitted concentration of half-maximal effect
Ubiquitin carboxyl-terminal hydrolase 1 (Homo sapiens), sequence (O94782 whole entry, looked up): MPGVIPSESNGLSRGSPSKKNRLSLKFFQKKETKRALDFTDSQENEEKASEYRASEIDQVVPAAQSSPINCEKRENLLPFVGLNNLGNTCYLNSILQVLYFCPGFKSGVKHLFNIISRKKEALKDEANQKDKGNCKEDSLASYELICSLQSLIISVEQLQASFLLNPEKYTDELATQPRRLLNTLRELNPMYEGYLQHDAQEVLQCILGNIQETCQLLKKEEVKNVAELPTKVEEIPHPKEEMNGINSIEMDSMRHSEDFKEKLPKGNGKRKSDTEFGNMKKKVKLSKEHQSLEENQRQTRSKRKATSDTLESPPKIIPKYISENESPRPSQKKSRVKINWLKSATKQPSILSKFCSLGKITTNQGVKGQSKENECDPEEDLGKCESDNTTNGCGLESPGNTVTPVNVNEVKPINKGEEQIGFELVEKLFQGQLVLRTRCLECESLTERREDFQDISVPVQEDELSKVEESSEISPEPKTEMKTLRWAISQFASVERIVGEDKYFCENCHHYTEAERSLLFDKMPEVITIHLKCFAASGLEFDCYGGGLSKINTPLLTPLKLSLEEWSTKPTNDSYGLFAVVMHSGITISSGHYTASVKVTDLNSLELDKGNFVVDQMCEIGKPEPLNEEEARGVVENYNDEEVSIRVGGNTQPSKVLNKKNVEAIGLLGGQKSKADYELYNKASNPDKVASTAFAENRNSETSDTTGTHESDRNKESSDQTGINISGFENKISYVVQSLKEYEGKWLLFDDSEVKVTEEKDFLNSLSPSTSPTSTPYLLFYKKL
In short: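 In 50mM HEPES pH 7.8 containing 0.5mM EDTA, 1mM TCEP, 0.1 mg/ml BSA and 0.01% Tween-20, 1nM USP1/UAF1 is exposed to compound for 15 min, then Ub-Rho (150nM final) is added and fluorescence is read over time.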

[4] = qHTS assay for small molecule agonists of the antioxidant response element (ARE) signaling pathway (AID 651741; active = well fitted activation curve with a large enough effect in the signal ratio; the % refers to the signal ratio; note: potency is the fitted concentration of half-maximal effect)
In short: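 Quantitative HTS in HepG2 cells stably expressing an ARE-beta-lactamase reporter; 16 h compound exposure at 37 C, followed by 2 h room-temperature incubation with LiveBLAzer B/G FRET substrate and fluorescence measurement.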

[5] = qHTS assay for small molecule activators of the human pregnane X receptor (PXR) signaling pathway (AID 720659; call rule not given here)
[6] = molecular target: Peroxisome proliferator-activated receptor gamma (Homo sapiens) (UniProt P37231); assay: qHTS assay for small molecule antagonists of peroxisome proliferator-activated receptor gamma signaling (AID 588537; active = well fitted inhibition curve with a large enough effect in the signal ratio, with a control signal flat, not every such curve was filed as active; the % refers to the signal ratio;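 note: reporter cells co-stimulated with 50 nM rosiglitazone agonist during compound treatment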)
Peroxisome proliferator-activated receptor gamma (Homo sapiens), sequence (P37231 whole entry, looked up): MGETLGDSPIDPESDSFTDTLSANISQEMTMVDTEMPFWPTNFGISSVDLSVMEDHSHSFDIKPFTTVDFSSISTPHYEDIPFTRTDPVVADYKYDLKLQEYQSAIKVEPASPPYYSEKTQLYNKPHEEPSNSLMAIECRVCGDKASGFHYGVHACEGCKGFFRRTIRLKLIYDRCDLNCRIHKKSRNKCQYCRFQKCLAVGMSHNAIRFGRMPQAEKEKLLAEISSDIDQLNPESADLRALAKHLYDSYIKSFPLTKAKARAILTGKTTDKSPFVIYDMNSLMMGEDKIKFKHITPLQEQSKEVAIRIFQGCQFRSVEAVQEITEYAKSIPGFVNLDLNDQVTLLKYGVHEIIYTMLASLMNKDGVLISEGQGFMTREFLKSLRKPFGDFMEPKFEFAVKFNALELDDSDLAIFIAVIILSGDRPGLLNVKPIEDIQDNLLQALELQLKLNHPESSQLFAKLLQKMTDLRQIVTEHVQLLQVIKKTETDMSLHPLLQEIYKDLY
In short: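 Antagonist mode, beta-lactamase reporter in HEK293; charcoal/dextran FBS 1%; 3000 cells/well, 37 C 6-6.5 h; cpd titration + rosiglitazone 50 nM final, 16 h 37 C; CCF4, 2 h RT; 460/530 nm; Hill fit → IC50, efficacy.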

[7] = molecular target: Thyroid hormone receptor beta (Homo sapiens) (UniProt P10828); assay: qHTS assay for small molecule antagonists of thyroid hormone receptor beta signaling (AID 588547; active = well fitted inhibition curve with a large enough effect in the signal ratio, with a control signal flat, not every such curve was filed as active; the % refers to the signal ratio; note: potency is the fitted concentration of half-maximal effect;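 for activity change % (negative = inhibition): cells stimulated with 0.4 nM T3 agonist during compound exposure; series mostly up to about 77 µM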); details: TR-UAS-bla HEK293, beta-lactamase ratio, antagonist mode, 18 h
Thyroid hormone receptor beta (Homo sapiens), sequence (P10828 whole entry, looked up): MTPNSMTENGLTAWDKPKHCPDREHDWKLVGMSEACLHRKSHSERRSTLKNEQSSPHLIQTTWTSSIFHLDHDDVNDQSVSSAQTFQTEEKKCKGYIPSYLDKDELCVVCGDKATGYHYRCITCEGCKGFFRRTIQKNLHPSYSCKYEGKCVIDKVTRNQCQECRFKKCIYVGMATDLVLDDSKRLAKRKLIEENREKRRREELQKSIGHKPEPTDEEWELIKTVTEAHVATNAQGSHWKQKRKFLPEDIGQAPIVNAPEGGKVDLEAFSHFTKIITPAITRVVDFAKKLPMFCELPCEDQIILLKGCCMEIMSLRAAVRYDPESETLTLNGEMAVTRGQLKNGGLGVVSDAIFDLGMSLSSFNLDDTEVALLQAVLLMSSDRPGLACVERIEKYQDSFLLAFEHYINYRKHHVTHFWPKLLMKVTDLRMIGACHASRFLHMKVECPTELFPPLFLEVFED
In short: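 Inhibition of T3-driven (0.4nM final) beta-lactamase reporter activity was measured over 0.59 nM to 92 uM compound after 18 h at 37 C. The cells were GripTite HEK293 TR-UAS-bla in charcoal/dextran-stripped serum, with CCF4 ratio read-out and IC50 from Hill fits.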

[8] = molecular target: Cytochrome P450 3A4 (Homo sapiens) (UniProt P08684); assay: qHTS Assay for Activators of Cytochrome P450 3A4 (AID 885); note: nearly all actives have a fitted effect of over 65% in size
Cytochrome P450 3A4 (Homo sapiens), sequence (P08684 whole entry, looked up): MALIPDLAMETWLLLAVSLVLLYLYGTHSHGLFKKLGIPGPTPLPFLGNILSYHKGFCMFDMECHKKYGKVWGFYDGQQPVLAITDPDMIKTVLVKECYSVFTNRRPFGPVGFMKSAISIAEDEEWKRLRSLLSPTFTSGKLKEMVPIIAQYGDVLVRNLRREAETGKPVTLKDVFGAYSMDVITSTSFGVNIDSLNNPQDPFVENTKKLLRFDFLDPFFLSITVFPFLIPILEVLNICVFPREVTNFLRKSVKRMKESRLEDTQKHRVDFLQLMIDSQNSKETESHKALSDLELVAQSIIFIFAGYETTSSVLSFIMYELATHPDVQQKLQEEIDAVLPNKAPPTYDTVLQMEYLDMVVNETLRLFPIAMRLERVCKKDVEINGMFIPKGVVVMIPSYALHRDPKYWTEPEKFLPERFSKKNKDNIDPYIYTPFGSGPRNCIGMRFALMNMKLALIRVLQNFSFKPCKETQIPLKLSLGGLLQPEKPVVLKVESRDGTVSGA
In short: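 Steps: enzyme/substrate mix dispensed; compound added, 10 min RT; NADPH regeneration solution added, 60 min RT; luciferin detection buffer stops reaction; 20 min later luminescence measured.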

[9] = molecular target: Glucocorticoid receptor (Homo sapiens) (UniProt P04150); assay: qHTS assay for small molecule antagonists of glucocorticoid receptor signaling (AID 588533; active = well fitted inhibition curve with a large enough effect in the signal ratio, with a control signal flat, not every such curve was filed as active; the % refers to the signal ratio;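 note: cells stimulated with 2 nM dexamethasone as agonist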)
Glucocorticoid receptor (Homo sapiens), sequence (P04150 whole entry, looked up): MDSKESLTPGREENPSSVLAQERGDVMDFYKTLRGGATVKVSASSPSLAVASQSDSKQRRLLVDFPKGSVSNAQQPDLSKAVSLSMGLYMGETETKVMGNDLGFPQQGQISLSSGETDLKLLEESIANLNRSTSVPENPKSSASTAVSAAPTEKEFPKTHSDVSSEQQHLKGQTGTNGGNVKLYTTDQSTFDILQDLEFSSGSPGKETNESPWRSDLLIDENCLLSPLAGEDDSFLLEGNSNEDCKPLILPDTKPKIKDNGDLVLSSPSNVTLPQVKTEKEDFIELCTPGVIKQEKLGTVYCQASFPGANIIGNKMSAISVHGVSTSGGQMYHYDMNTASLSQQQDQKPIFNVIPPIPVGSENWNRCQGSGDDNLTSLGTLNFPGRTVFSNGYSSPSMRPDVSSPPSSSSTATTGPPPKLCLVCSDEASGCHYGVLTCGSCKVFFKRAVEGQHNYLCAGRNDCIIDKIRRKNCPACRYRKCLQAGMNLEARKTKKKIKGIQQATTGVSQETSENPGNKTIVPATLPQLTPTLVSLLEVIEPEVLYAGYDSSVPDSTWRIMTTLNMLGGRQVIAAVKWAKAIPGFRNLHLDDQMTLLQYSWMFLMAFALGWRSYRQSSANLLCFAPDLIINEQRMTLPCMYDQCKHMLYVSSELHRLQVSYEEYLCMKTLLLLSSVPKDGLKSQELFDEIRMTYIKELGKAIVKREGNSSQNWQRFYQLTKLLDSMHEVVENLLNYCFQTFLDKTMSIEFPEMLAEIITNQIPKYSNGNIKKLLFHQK
In short: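 Antagonist-mode qHTS: compound titrations added to GRE-bla HeLa cells, then dexamethasone 2 nM final; 18 h, 37 C. CCF4 FRET fluorescence normalized to dexamethasone and DMSO; IC50 from Hill fit.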

[10] = qHTS assay for small molecule antagonists of peroxisome proliferator-activated receptor delta signaling (AID 588535; active = well fitted inhibition curve with a large enough effect in the signal ratio, with a control signal flat, not every such curve was filed as active; the % refers to the signal ratio;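 for max response: cells co-treated with a PPAR-delta agonist as stimulator during compound exposure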); details: HEK293T PPARd-UAS-bla, beta-lactamase FRET ratio, 18 h; 460 nm channel
In short: (§1)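 HEK293T PPAR-delta-UAS-bla cells, 4000/well, 2% charcoal/dextran FBS; 5 h 37 C; cpd titration; 18 h 37 C; CCF4 2 h RT; FI 460/530 nm; Hill fit → IC50, efficacy.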

[11] = molecular target: Peroxisome proliferator-activated receptor delta (Homo sapiens) (UniProt Q03181); assay: as above
Peroxisome proliferator-activated receptor delta (Homo sapiens), sequence (Q03181 whole entry, looked up): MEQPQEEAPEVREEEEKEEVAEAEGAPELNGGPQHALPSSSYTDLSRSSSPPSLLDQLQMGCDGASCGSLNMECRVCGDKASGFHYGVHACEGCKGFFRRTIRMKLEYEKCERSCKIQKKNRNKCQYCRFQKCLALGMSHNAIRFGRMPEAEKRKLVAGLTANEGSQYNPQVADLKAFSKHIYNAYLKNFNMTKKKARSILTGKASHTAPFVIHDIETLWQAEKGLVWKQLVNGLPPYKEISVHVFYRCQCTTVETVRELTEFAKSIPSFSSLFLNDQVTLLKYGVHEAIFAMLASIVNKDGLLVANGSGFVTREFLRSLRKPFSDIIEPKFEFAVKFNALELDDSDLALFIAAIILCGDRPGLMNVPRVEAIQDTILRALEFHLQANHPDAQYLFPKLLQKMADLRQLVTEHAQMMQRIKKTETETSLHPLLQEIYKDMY
In short: as §1

[12] = molecular target: Nuclear receptor subfamily 1 group I member 2 (Rattus norvegicus) (UniProt Q9R1A7); assay: qHTS assay for small molecule activators of the rat pregnane X receptor (rPXR) signaling pathway (AID 651751; call rule not given here); details: rPXR reporter cells, luciferase (One-Glo), 24 h
Nuclear receptor subfamily 1 group I member 2 (Rattus norvegicus), sequence (Q9R1A7 whole entry, looked up): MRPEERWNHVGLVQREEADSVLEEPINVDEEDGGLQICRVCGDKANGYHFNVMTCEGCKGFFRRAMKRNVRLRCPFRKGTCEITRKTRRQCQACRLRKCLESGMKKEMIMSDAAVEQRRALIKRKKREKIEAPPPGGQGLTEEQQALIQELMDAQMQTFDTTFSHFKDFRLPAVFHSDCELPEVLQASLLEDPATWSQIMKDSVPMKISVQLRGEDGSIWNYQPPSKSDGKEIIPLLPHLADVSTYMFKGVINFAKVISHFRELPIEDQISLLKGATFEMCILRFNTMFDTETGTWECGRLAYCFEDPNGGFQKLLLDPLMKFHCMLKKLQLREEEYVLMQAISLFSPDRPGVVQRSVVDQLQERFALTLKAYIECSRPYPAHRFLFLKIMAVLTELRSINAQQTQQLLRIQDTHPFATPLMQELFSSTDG

[13] = molecular target: DNA dC->dU-editing enzyme APOBEC-3G (Homo sapiens) (UniProt Q9HC16); assay: qHTS for inhibitors of Vif-A3G interactions: Validation (AID 588379)
DNA dC->dU-editing enzyme APOBEC-3G (Homo sapiens), sequence (Q9HC16 whole entry, looked up): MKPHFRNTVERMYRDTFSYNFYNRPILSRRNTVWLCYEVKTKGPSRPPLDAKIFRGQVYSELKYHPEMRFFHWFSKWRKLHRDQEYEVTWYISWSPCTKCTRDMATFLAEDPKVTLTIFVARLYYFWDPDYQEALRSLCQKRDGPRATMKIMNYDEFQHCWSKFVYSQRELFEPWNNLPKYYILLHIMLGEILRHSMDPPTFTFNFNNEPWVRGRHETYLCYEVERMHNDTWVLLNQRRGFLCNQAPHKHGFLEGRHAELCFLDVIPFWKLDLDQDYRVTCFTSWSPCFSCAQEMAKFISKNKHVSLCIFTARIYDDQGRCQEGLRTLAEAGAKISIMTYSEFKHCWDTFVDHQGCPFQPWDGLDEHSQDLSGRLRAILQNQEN
In short: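 HeLa cells stably expressing Vif and A3G-eYFP, 700 cells/well, incubated overnight at 37 deg C, then exposed to compound overnight at 37 deg C. Inhibition of Vif-mediated degradation read as increased yellow fluorescence (Ex 488/Em 500-530) by laser-scanning cytometry.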

[14] = molecular target: Mitogen-activated protein kinase 10 (Mus musculus) (UniProt Q61831); assay: JNK3 AlphaScreen Assay (AID 530; active = well fitted curve in either direction with a large enough effect, not every such curve was filed as active;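 note: kinase came from lysate of stimulated human HepG2 cells; signal reports phosphorylation of biotinylated GST-cJun 1-79 at Ser73 with 10 µM ATP; series mostly up to about 57 µM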)
In short: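 Compound titrations were preincubated 15 minutes at room temperature with substrate, antibody and pre-activated JNK3-containing HepG2 lysate. Reactions were started with 10 uM ATP and stopped with EDTA-containing bead buffer for AlphaScreen detection.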

Q: What does the source list for `CC(C)N(C(=O)CCl)c1ccccc1`?
A: Potency [1]: inactive; outcome [2]: inactive; Potency [3]: inactive; Potency [4]: 17.2 µM (active); outcome [5]: inactive

Q: For `CC[C@]1([C@H]2O[C@@H]([C@@H]3O[C@](O)(CO)[C@@H](C)C[C@H]3C)C[C@H]2C)CC[C@@H]([C@]2(C)CC[C@@]3(C[C@@H](O)[C@@H](C)[C@@H]([C@H](C)[C@H](OC)[C@H](C)C(=O)O)O3)O2)O1`, which Potency [3] is on record?
A: inactive

Q: What does the source list for `CSc1nc(NC(C)C)nc(NC(C)C)n1`?
A: Potency [1]: inactive; outcome [2]: inactive; Potency [3]: inactive; Potency [6]: inactive; activity change % (negative = inhibition) [7]: -0.16% (inactive)

Q: What does the source list for `CCCCN(CC)c1c([N+](=O)[O-])cc(C(F)(F)F)cc1[N+](=O)[O-]`?
A: Potency [8]: inactive; Potency [1]: inactive; outcome [2]: inactive; Potency [3]: inactive; Potency [9]: inactive; max response [10]: 41.5%; Potency [11]: inactive; Potency [6]: inactive; activity change % (negative = inhibition) [7]: -21.6% (inactive); Potency [4]: inactive; max response [12]: 3.44% (inactive)

Q: Which results are given for `CNNC`?
A: Potency [8]: inactive; Potency [1]: inactive; outcome [2]: inactive; Potency [3]: inactive

Q: Which Potency [1] does the source give for `NCC(N)C(=O)c1ccccc1` (configuration not stated) here?
A: inactive

Q: And the outcome [2]?
A: inactive

Q: And the Potency [3]?
A: inactive

Q: For `COc1ccc(CC2NC[C@H](O)[C@H]2OC(C)=O)cc1` (some centres not stated), which Potency [1] is on record?
A: inactive

Q: What about the outcome [2] of the same molecule?
A: inactive

Q: And the Potency [3]?
A: inactive

Q: For `CC(C)=O`, which Potency [3] is on record?
A: inactive

Q: Which Potency [3] does the source give for `CNC1=CN(O)C(c2ccccc2)=c2cc(Cl)ccc2=N1` here?
A: inactive

Q: Which Potency [1] does the source give for `CC(CO)NC(=O)C1C=C2c3cccc4[nH]cc(c34)C[C@H]2N(C)C1` (some centres not stated) here?
A: inactive

Q: And the outcome [2]?
A: inactive

Q: And the Potency [3]?
A: inactive

Q: With `OCC1OC(n2cnc3cc(Cl)c(Cl)cc32)C(O)C1O` (configuration not stated) as the molecule, how does the Potency [1] read?
A: inactive

Q: What about the outcome [2] of the same molecule?
A: inactive

Q: And the Potency [3]?
A: inactive

Q: Which results are given for `CC(=O)OC1C2CCC3C1(CC(O)[C@@]1(O)[C@@H](CC(O)C1(C)C)[C@]3(C)O)C[C@@]2(C)O` (some centres not stated)?
A: Potency [1]: inactive; outcome [2]: inactive; Potency [3]: inactive

Q: With `N#Cc1c(Cl)c(Cl)c(Cl)c(C#N)c1Cl` as the molecule, how does the Potency [8] read?
A: inactive

Q: And the Potency [1]?
A: inactive

Q: And the outcome [2]?
A: inactive

Q: What about the Potency [3] of the same molecule?
A: 10 µM (active)

Q: And the Potency [7]?
A: 2.51 µM (active)

Q: Which results are given for `C=CCO[C@@H](Cn1ccnc1)c1ccc(Cl)cc1Cl`?
A: Potency [8]: inactive; Potency [3]: inactive

Q: For `O=C1CC[C@]2(O)C3Cc4ccc(O)c5c4C2(CCN3CC2CC2)C1O5` (some centres not stated), which Potency [1] is on record?
A: inactive

Q: And the outcome [2]?
A: inactive

Q: And the Potency [3]?
A: inactive

Q: With `COc1cc2c(cc1OC)-c1c(O)c(OC)cc3c1[C@H](C2)N(C)CC3` as the molecule, how does the Potency [8] read?
A: inactive

Q: And the outcome [13]?
A: inactive

Q: Which outcome [13] does the source give for `COC1=C[C@H]2[C@H]3Cc4ccc(OC)c(O)c4[C@@]2(CCN3C)CC1=O` here?
A: inactive

Q: Which outcome [14] does the source give for `CCN1C[C@@]2(COC)[C@H](O)C[C@H](OC)[C@@]34[C@@H]5C[C@@]6(O)[C@H](OC(=O)c7ccccc7)[C@H]5[C@@](OC(C)=O)([C@H]([C@@H](OC)[C@H]23)[C@H]14)[C@H](O)[C@@H]6OC` here?
A: inactive

Q: With `O=CN1CC2CC(C1)c1cccc(=O)n1C2` (configuration not stated) as the molecule, how does the outcome [13] read?
A: inactive

Q: Which results are given for `c1cc2c(cc1[C@H]1OC[C@@H]3[C@H]1CO[C@H]3c1ccc3c(c1)OCO3)OCO2`?
A: Potency [8]: inactive; outcome [13]: inactive

Q: For `CN(C)C1C(=O)C(C(N)=O)=C(O)[C@@]2(O)C(=O)C3=C(O)c4c(O)cccc4[C@@](C)(O)C3[C@H](O)C12` (some centres not stated), which outcome [13] is on record?
A: inactive

Q: With `CC1CC[C@@]2(OC1)O[C@@H]1[C@@H](O)[C@H]3C4CC[C@H]5C[C@@H](O[C@@H]6O[C@H](CO)[C@H](O[C@@H]7O[C@H](CO)[C@@H](O)[C@H](O[C@@H]8OC[C@@H](O)[C@H](O)[C@H]8O)[C@H]7O[C@@H]7O[C@H](CO)[C@@H](O)[C@H](O[C@@H]8O[C@H](CO)[C@@H](O)[C@H](O)[C@H]8O)[C@H]7O)[C@H](O)[C@H]6O)[C@H](O)C[C@]5(C)C4CC[C@]3(C)[C@H]1[C@@H]2C` (some centres not stated) as the molecule, how does the outcome [13] read?
A: inactive

Reference: PubChem BioAssay (NCATS)
